Screening data from PubChem.
HttQ103 aggreg: qHTS Multiplex Assay to Identify Dual Action Probes in a Cell Model of Huntington: Aggregate Formation (GFP). PC12 HttQ103-GFP aggregates, Acumen cytometry, 40 h. Potency, µM (titrated, usually from 46.1 µM), without a hit: at the top dose activity change, negative = inhibition, hits mostly inhibitors. actives 1.1% (n = 220,000). AID 1688, 2009; active = well fitted curve in the direction sought with a large enough effect; inconclusive = small, poorly fitted or top-dose-only effect, or another doubt; inactive = no such curve, though single readings can be large; an effect the other way counts as inactive or inconclusive; also: % is scaled to controls: 0 for no effect and ±100 for the full control effect; nearly all actives have a fitted effect of over 60% in size
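Ecdysone-promoter PC12 model expressing HTT exon 1 Q103 fused to GFP, induced by tebufenozide at 100 nM final. Compounds titrated; aggregates sized 1–25 µm scored on a 488 nm laser cytometer.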
HTT ATP protect: qHTS Multiplex Assay to Identify Dual Action Probes in a Cell Model of Huntington: Cytoprotection (ATP) | PC12 HTT-Q103 induced, cytoprotection, ATP luminescence, 40 h | Potency, µM (highest dose often 56.4 µM), for inactives: cytoprotection (ATP increase), most hits filed as activators | actives 0.14% (n = 230,000); active = well fitted curve in the direction sought with a large enough effect; inconclusive = small, poorly fitted or top-dose-only effect, or another doubt; inactive = no such curve, though single readings can be large; an effect the other way counts as inactive or inconclusive; also: % of control where 0% means no effect; nearly all actives have a fitted effect of over 45% in size
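Cells were plated at 1500 per well in phenol red-free DMEM with 5% equine and 5% calf serum. Tebufenozide (100 nM final) and compounds were added, then ATPlite reagent, and luminescence was read.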
ALDH1A1 inh: qHTS Assay for Inhibitors of Aldehyde Dehydrogenase 1 (ALDH1A1); Aldehyde dehydrogenase 1A1 (Homo sapiens), P00352; actives 7.3% (n = 220,000); Potency, µM (series often up to 75.3 µM), without a hit: at the highest dose activity, negative = inhibition, usual class: inhibitors; Purified ALDH1A1, NADH fluorescence, propionaldehyde substrate; AID 1030, 2008;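 also: plate controls were no enzyme wells and a reference inhibitor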
HPGD inh: qHTS Assay for Inhibitors of HPGD (15-Hydroxyprostaglandin Dehydrogenase). actives 4.3% (n = 150,000). purified HPGD, NADH fluorescence kinetic, PGE2 substrate. AID 894, 2007. 15-hydroxyprostaglandin dehydrogenase [NAD(+)] (Homo sapiens), P15428. Potency, µM, for the others: at the top dose activity change, negative = inhibition, actives largely listed as inhibitors; also: % is scaled to controls: 0 for no effect and ±100 for the full control effect
Target sequence (P15428 whole entry, looked up): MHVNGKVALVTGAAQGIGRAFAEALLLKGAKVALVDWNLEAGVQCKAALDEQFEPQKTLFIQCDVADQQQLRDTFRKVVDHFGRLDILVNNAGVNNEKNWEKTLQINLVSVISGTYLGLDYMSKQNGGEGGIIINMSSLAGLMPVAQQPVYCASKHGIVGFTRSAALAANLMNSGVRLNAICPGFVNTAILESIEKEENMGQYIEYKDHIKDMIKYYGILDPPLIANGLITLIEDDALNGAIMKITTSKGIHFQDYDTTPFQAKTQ
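20 nM HPGD preincubated 15 min at room temperature with compound in 50 mM Tris-HCl pH 8, 0.01% Tween 20. Started with 1 mM NAD+ and 30 uM prostaglandin E2; NADH fluorescence (360/450 nm) read 5 times over 30-s intervals, last minus first.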
LMNA splice mod: qHTS Assay for Modulators of Lamin A Splicing. HeLa LMNA splicing GFP/RFP minigene ratio, 48 h. Potency, µM (highest dose often 46.1 µM), without a hit: top-dose ratio change, negative = inhibition, most hits filed as inhibitors. actives 0.01% (n = 200,000); active = well fitted inhibition curve with a large enough effect in the signal ratio, with a control signal flat, not every such curve was filed as active; inconclusive = small, poorly fitted or top-dose-only effect, or effect the other way, or a change in a side signal; the % refers to the signal ratio; also: % is scaled to controls: 0 for no effect and ±100 for the full control effect
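S3 HeLa cells stably expressing lamin A-EGFP splicing minigene plus DsRed2, 600 cells/well, 48 h compound exposure at 37C. Laser-scanning cytometry; analysed as GFP (500-530 nm)/RFP (575-640 nm) total intensity ratio; 0.5% DMSO vehicle.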
The depositor's hits bear a star; ? = inconclusive; . = not tested or not shown; [ ] = remark or other dose. Most compounds without a hit are left out; they make up all but 8.8% or so of the library. Unless noted, calls follow the shape of the dose curve; as a rule, active = well fitted inhibition curve with a large enough effect (not every such curve was filed as active); inconclusive = small, poorly fitted or top-dose-only effect, or another doubt; inactive = no such curve, though single readings can be large or run the other way. Potency is read from the fitted curve at half-maximal effect.

SMILES	HttQ103 aggreg	HTT ATP protect	ALDH1A1 inh	HPGD inh	LMNA splice mod
CC(C)NC(=O)N1CCCC2(CCN(C(=O)c3ccco3)CC2)C1	.	-15%	-3%	-5%	.
Oc1c(C(c2ccccc2Cl)N2CCCC2)ccc2cccnc12 (configuration not stated)	?	-80%[10 µM]	?	.	2%[46 µM]
Cc1ccc(-n2c(C)cc(/C=c3/sc4nc5ccccc5n4c3=O)c2C)cc1	5%	-26%	?	-15%	4%
O=C(NCc1ccccc1)c1cc2ccccc2o1	24%	9%	?	18µM*	1%[46 µM]
O=C1NC(=O)/C(=C\c2ccc(Oc3ccc([N+](=O)[O-])cn3)cc2)S1	10%	-2%[1.9 µM]	?	13µM*	?
CCSc1oc(-c2cccs2)nc1S(=O)(=O)c1ccccc1	13µM*	-7%[10 µM]	?	?	-13%
CC(C)CN(c1ccccc1)S(=O)(=O)c1nnc(NC(=O)C2CCCCC2)s1	.	.	.	.	8%[46 µM]
COc1cccc(CN(C)C(=O)c2ccc(S(=O)(=O)N3CCCC3)cc2)c1OC	-6%	14%[10 µM]	11µM*	-5%	?
CC(=O)Nc1ccc(C(=O)/C=C/c2ccco2)cc1	12%	-13%[10 µM]	?	-27%	-6%
Cc1cc(NC(=O)c2cnn3c(C(F)F)cc(C4CC4)nc23)no1	-10%	0%	5µM*	-15%	0%
Cc1cc(C)c(NC(=O)c2ncoc2-c2ccco2)c(C)c1	.	.	.	.	-6%[46 µM]
COC(=O)c1ccc2c(=O)n(-c3ccccc3F)c(=S)[nH]c2c1	-13%	22%	16µM*	.	.
Cc1cccc(Cn2cnc3c(oc4ccccc43)c2=O)c1	.	.	.	.	21%[46 µM]
Cn1cnc2cc(NC(=O)c3ccco3)ccc21	-1%	-73%	-64%	-9%	5%
Cc1cccnc1NC(=O)C(C)N1C(=O)c2ccccc2C1=O (configuration not stated)	33%[9.22 µM]	13%[10 µM]	.	.	.
CC(C)(C)C(=O)NC(=S)Nc1sc2c(c1C#N)CCCCC2	?	-3%[10 µM]	22µM*	-22%	-8%
O=c1[nH]nc(SCCS(=O)(=O)c2ccc(F)cc2)n1-c1ccc2c(c1)OCCO2	-8%[9.22 µM]	41%[10 µM]	20µM*	.	.
O=[N+]([O-])c1ccccc1/C=N/NC1=NCCCCC1	14%	13%[10 µM]	?	-18%	6%
Cc1c(Br)c([N+](=O)[O-])nn1CC(=O)Nc1sc2c(c1C(=O)OC(C)C)CCCC2	-5%	-13%	-10%	-24%	1%
CCOC(=O)N1CCC(NC(=O)c2ccc3c(=O)n4c(nc3c2)CCCC4)CC1	15%	-14%[0.074 µM]	2µM*	-6%	9%
Cc1ccc(OCC(=O)Nc2cnn(CCCC(=O)O)c2)c([N+](=O)[O-])c1	-4%	-14%	12%	.	.
O=C1c2ccccc2COc2ccc(O)cc21	-11%	3%	?	-12%	4%
N[C@H](C(=O)O)[C@@H]1C[C@@H]1C(=O)O	.	-21%	-2%	-2%	.
CCCS(=O)(=O)c1nc(S(=O)(=O)c2ccc(C)cc2)c(NCc2ccccn2)s1	-5%	-45%	14µM*	.	.
Cc1ccc(CSC(Nc2ccc(F)cc2)=C(C#N)C#N)cc1	6.3µM*	-30%[10 µM]	?	-6%	?
O=S(=O)(NC1CCCCCC1)c1cccc2cccnc12	0%	14%	14µM*	-1%	?
C=C(C)Cn1c(C)cc(C)c(S(=O)(=O)c2cccc(C)c2)c1=O	26%[9.22 µM]	-17%	?	.	?
Cc1cccc(NC(=O)c2ccc3nc(CCc4ccccc4)oc3c2)c1C	.	.	.	.	-12%[46 µM]
